Data as given in PubChem BioAssay (EPA / NIEHS).
Inconclusive results are not listed. Active and inactive are the calls of the source. How the source made its calls, unless noted: active means hit-call score of the fitted dose curve at least 0.9, where 1 is the maximum; inactive means score below 0.9.

Experiments:
[1] = read-out: Monocyte Chemoattractant Protein-1 (MCP1), CCL2 (gene 6347); assay: BSK_LPS_MCP1: BioMAP Diversity Plus: LPS Assay for Monocyte Chemoattractant Protein-1 (MCP1) Biomarker Activity (AID 2283081); conditions: primary human HUVEC with PBMC; actives raise or lower the signal;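 on AC50: co-culture stimulated with LPS; secreted MCP-1 protein quantified by ELISA in culture supernatant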
In short: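 Values derive from bidirectional fitting against DMSO of ELISA-measured MCP-1 in a human primary endothelial and mononuclear cell co-culture, 24 h after chemical addition under LPS activation.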

[2] = BSK_LPS_PGE2: BioMAP Diversity Plus: LPS Assay for Prostaglandin E2 (PGE2) Biomarker Activity (AID 2283082); conditions: primary human HUVEC with PBMC; actives raise or lower the signal;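 on AC50: secreted prostaglandin E2 measured by ELISA in LPS-stimulated co-culture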
In short: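 LPS-activated HUVEC/PBMC co-culture; cmpd dosed, 24 h; PGE2 by ELISA; bidirectional fit vs DMSO; SRB (0.1%, TCA-fixed, 560 nm) in parallel plates for overt cytotox.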

[3] = read-out: Macrophage colony-stimulating factor (MCSF), CSF1 (gene 1435); assay: BSK_LPS_MCSF: BioMAP Diversity Plus: LPS Assay for Macrophage colony-stimulating factor (MCSF) Biomarker Activity (AID 2283083); conditions: primary human HUVEC with PBMC; actives raise or lower the signal
In short: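 Bidirectional fit versus DMSO of ELISA-measured M-CSF in co-cultured human umbilical vein endothelial cells and PBMC, sampled 24 h after dosing.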

[4] = read-out: Tissue Factor, F3 (gene 2152); assay: BSK_LPS_TissueFactor: BioMAP Diversity Plus: LPS Assay for Tissue Factor Biomarker Activity (AID 2283084); conditions: primary human HUVEC with PBMC; actives raise or lower the signal
In short: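 Read-out: CD142 ELISA, 24 h. System: LPS-driven human endothelial/PBMC co-culture. Analysis: up- or down-signal fitted against DMSO.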

[5] = read-out: Tumor necrosis factor (Homo sapiens) (UniProt P01375); assay: BSK_LPS_TNFa: BioMAP Diversity Plus: LPS Assay for Tumour Necrosis Factor alpha (TNFa) Biomarker Activity (AID 2283085); conditions: primary human HUVEC with PBMC; actives raise or lower the signal
In short: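 Read-out is ELISA of TNFa in primary human endothelial cell–PBMC co-cultures at 24 h after compound. Activity in either direction was fitted against DMSO.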

[6] = read-out: Vascular cell adhesion molecule 1 (VCAM1), VCAM1 (gene 7412); assay: BSK_LPS_VCAM1: BioMAP Diversity Plus: LPS Assay for Vascular cell adhesion molecule 1 (VCAM1) Biomarker Activity (AID 2283086); conditions: primary human HUVEC with PBMC; actives raise or lower the signal
In short: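 HUVEC + PBMC co-culture, LPS system; compound 24 h; VCAM-1 by ELISA; bidirectional fit vs DMSO control; parallel SRB (0.1%, TCA-fixed, 560 nm) for cytotoxicity.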

CD40, CD40 (gene 958) = assay: BSK_SAg_CD40: BioMAP Diversity Plus: SAg Assay for CD40 Biomarker Activity (AID 2283088); conditions: primary human HUVEC with PBMC; actives raise or lower the signal
In short: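 Endpoint derived by fitting increases or decreases versus DMSO controls. CD40 is detected by fluorescence ELISA in a human vascular co-culture of endothelium and PBMC at 24 h.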

CD69, CD69 (gene 969) = assay: BSK_SAg_CD69: BioMAP Diversity Plus: SAg Assay for CD69 Biomarker Activity (AID 2283089); conditions: primary human HUVEC with PBMC; actives raise or lower the signal;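 on AC50: cell surface CD69 protein quantified by ELISA with fluorescence detection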
In short: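 HUVEC co-cultured with PBMC were dosed with chemical, and CD69 was measured by ELISA with fluorescence read-out 24 h later. Bidirectional curve fitting used DMSO as negative control and activity baseline.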

[7] = read-out: Monocyte Chemoattractant Protein-1 (MCP1), CCL2 (gene 6347); assay: BSK_SAg_MCP1: BioMAP Diversity Plus: SAg Assay for Monocyte Chemoattractant Protein-1 (MCP1) Biomarker Activity (AID 2283090); conditions: primary human HUVEC with PBMC; actives raise or lower the signal
In short: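 MCP-1 levels in the endothelial–PBMC SAg co-culture were quantified by ELISA at 24 h post-dosing; both increases and decreases versus DMSO scored. Cytotoxicity monitored by SRB total protein in parallel cultures.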

[8] = read-out: E-selectin (Homo sapiens) (UniProt P16581); assay: BSK_SAg_Eselectin: BioMAP Diversity Plus: SAg Assay for Eselectin Biomarker Activity (AID 2283091); conditions: primary human HUVEC with PBMC; actives raise or lower the signal
In short: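 Endpoint values derive from bidirectional fitting relative to DMSO, using ELISA-measured E-selectin in a human vascular co-culture (umbilical vein endothelium plus PBMC) sampled 24 h after dosing.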

[9] = read-out: Monokine induced gamma interferon (MIG), CXCL9 (gene 4283); assay: BSK_SAg_MIG: BioMAP Diversity Plus: SAg Assay for Monokine induced gamma interferon (MIG) Biomarker Activity (AID 2283092); conditions: primary human HUVEC with PBMC; actives raise or lower the signal
In short: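 HUVEC plus human PBMC co-culture, chemicals dosed and MIG (CXCL9) quantified by ELISA at 24 h. Bidirectional curve fitting against DMSO as negative control and baseline, so both gain and loss of signal count as activity.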

[10] = read-out: Interleukin-8 (IL8), CXCL8 (gene 3576); assay: BSK_SAg_IL8: BioMAP Diversity Plus: SAg Assay for Interleukin-8 (IL8) Biomarker Activity (AID 2283094); conditions: primary human HUVEC with PBMC; actives raise or lower the signal
In short: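 ELISA read-out of IL-8 in a primary human vascular co-culture (umbilical vein endothelium plus PBMC), taken 24 h after compound addition. Values derive from bidirectional fits against DMSO negative controls.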

[11] = BSK_SAg_Proliferation: Cell Proliferation Assessment in the BioMAP Diversity Plus: SAg Assay (AID 2283095); conditions: primary human HUVEC with PBMC;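 further: relative cell number as total protein by SRB absorbance in sub-confluent culture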
In short: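 Cells (endothelium plus PBMC, human primary) were dosed with chemical, cultured 96 h, fixed in 10% TCA and stained with 0.1% SRB. Absorbance at 560 nm gave relative protein, fitted bidirectionally relative to DMSO.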

[12] = BSK_SAg_SRB: Viability Assessment in the BioMAP Diversity Plus: SAg Assay (AID 2283096); conditions: primary human HUVEC with PBMC;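 further: cells read one day after compound addition; hits may be either gain or loss of signal compared with DMSO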
In short: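 Human umbilical vein endothelial cells co-cultured with PBMC, read 24 h after compound dosing. Total protein measured by sulforhodamine B staining (0.1% SRB after 10% TCA fixation, absorbance 560 nm); bidirectional fit versus DMSO baseline.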

[13] = biological target: human CYP1A1, CYP1A1 (gene 1543) (UniProt P04798); assay: NVS_ADME_hCYP1A1: NovaScreen (NVS) CYP450-related Enzyme Activity (ADME) Assay for human CYP1A1 (AID 2283100; active means hit-call score of the fitted dose curve at least 0.9, where 1 is the maximum)
Chain of human CYP1A1, CYP1A1 (gene 1543) (P04798 whole entry, looked up): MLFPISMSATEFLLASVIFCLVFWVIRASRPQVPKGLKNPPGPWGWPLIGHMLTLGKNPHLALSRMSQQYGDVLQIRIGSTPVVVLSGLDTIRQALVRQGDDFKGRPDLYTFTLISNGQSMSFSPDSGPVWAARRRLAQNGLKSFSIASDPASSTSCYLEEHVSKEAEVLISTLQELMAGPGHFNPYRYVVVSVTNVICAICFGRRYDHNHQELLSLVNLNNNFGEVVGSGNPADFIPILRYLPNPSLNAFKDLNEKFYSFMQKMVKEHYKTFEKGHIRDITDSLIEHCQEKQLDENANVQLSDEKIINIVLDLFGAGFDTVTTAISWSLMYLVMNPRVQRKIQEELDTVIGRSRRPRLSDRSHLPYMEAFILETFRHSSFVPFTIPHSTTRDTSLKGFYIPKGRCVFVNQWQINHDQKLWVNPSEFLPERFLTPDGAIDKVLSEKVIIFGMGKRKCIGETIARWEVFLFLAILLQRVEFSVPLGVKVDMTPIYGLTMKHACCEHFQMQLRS
In short: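 Inhibition of recombinant CYP1A1 turnover was assessed fluorometrically in a biochemical format 1 h after compound exposure. Testing began at 10 uM in duplicate and progressed to concentration series reaching 20 uM, with on-plate positive and negative controls.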

CD38, CD38 (gene 952) = assay: BSK_SAg_CD38: BioMAP Diversity Plus: SAg Assay for CD38 Biomarker Activity (AID 2283087); conditions: primary human HUVEC with PBMC; actives raise or lower the signal
In short: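 Human HUVEC plus PBMC co-culture stimulated with superantigen; CD38 measured by ELISA 24 h after chemical dosing. Fluorescence read-out, bidirectional fit against DMSO; cytotoxicity tracked in parallel by SRB and Alamar Blue.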

[14] = BSK_SAg_PBMCCytotoxicity: PBMC Cytotoxicity Assessment in the BioMAP Diversity Plus: SAg Assay (AID 2283093); conditions: primary human HUVEC with PBMC;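 further: PBMC viability measured as Alamar Blue reduction fluorescence at 546/580 nm; fitted both ways against DMSO so a hit may be loss or gain of signal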;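 on AC50: PBMC superantigen activated with SEB plus TSST-1 one hour after compound addition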
In short: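 HUVEC/PBMC co-culture; PBMC exposed to chemical 1 h before SEB and TSST-1 activation (20 ng/mL each), incubated 90 h, then Alamar Blue 6 h, fluorescence 546/580 nm. Bidirectional fit versus DMSO baseline.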

[15] = biological target: human CYP2A6, CYP2A6 (gene 1548) (UniProt P11509); assay: NVS_ADME_hCYP2A6: NovaScreen (NVS) CYP450-related Enzyme Activity (ADME) Assay for human CYP2A6 (AID 2283099; active means hit-call score of the fitted dose curve at least 0.9, where 1 is the maximum)
Chain of human CYP2A6, CYP2A6 (gene 1548) (P11509 whole entry, looked up): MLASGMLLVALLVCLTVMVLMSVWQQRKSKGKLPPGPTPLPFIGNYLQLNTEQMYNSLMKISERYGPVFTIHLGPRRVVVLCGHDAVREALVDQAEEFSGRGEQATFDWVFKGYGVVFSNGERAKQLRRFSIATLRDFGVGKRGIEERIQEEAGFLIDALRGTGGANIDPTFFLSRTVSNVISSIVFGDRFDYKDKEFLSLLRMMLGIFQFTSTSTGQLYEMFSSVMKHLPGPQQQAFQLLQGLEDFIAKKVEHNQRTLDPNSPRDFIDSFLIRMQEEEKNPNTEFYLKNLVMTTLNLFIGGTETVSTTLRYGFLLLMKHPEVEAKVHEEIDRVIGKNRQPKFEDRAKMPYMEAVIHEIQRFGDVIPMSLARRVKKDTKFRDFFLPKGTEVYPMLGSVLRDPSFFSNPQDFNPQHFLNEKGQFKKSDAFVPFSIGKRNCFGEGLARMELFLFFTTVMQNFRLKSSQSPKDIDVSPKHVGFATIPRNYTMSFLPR
In short: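 Loss of fluorescence signal relative to acetonitrile vehicle reported CYP2A6 inhibition in a cell-free system using insect-cell-derived enzyme. Readings were taken at 0.5 h; top concentration in follow-up dose series was 20 uM.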

[16] = biological target: human CYP2B6, CYP2B6 (gene 1555) (UniProt P20813); assay: NVS_ADME_hCYP2B6: NovaScreen (NVS) CYP450-related Enzyme Activity (ADME) Assay for human CYP2B6 (AID 2283101; active means hit-call score of the fitted dose curve at least 0.9, where 1 is the maximum)
Chain of human CYP2B6, CYP2B6 (gene 1555) (P20813 whole entry, looked up): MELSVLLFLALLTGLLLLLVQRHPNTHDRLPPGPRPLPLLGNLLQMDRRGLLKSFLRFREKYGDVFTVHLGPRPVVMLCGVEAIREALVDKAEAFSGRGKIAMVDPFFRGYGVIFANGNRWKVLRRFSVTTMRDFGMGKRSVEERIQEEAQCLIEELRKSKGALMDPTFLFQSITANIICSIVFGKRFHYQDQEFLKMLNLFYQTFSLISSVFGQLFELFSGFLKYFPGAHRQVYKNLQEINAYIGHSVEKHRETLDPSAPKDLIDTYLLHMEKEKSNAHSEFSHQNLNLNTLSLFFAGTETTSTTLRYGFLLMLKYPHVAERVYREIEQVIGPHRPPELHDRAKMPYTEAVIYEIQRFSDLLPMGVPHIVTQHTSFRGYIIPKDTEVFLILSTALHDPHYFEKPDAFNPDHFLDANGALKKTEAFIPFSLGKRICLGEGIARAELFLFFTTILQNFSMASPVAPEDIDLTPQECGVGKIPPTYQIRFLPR
In short: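 Recombinant human CYP2B6 with fluorogenic substrate, read by fluorescence intensity 1 h after dosing. Primary screen in duplicate at 10 uM, actives followed in concentration series; signal loss relative to acetonitrile control.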

[17] = biological target: human CYP19A1, CYP19A1 (gene 1588) (UniProt P11511); assay: NVS_ADME_hCYP19A1: NovaScreen (NVS) CYP450-related Enzyme Activity (ADME) Assay for human CYP19A1 (AID 2283098; active means hit-call score of the fitted dose curve at least 0.9, where 1 is the maximum)
Chain of human CYP19A1, CYP19A1 (gene 1588) (P11511 whole entry, looked up): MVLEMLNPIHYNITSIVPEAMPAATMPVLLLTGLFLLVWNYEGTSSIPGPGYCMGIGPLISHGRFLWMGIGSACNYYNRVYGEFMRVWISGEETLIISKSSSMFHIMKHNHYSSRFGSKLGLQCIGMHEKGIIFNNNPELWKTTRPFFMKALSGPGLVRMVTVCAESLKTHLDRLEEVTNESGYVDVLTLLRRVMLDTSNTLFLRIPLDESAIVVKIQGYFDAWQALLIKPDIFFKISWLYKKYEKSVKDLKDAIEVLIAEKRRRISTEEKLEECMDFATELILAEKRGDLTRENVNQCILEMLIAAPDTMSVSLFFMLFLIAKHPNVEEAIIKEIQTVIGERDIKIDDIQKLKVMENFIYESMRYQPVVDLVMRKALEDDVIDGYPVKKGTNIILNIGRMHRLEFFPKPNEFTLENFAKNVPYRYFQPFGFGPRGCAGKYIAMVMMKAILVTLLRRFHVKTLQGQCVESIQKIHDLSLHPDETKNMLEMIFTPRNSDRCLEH
In short: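 Recombinant enzyme in a cell-free format, read 0.5 h after dosing by fluorescence from a fluorogenic substrate. Loss of signal was fitted against acetonitrile as baseline. Primary screen in duplicate at 10 uM, actives then tested in concentration series.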

Measured: AC50

Chain of E-selectin (Homo sapiens) (P16581 whole entry, looked up): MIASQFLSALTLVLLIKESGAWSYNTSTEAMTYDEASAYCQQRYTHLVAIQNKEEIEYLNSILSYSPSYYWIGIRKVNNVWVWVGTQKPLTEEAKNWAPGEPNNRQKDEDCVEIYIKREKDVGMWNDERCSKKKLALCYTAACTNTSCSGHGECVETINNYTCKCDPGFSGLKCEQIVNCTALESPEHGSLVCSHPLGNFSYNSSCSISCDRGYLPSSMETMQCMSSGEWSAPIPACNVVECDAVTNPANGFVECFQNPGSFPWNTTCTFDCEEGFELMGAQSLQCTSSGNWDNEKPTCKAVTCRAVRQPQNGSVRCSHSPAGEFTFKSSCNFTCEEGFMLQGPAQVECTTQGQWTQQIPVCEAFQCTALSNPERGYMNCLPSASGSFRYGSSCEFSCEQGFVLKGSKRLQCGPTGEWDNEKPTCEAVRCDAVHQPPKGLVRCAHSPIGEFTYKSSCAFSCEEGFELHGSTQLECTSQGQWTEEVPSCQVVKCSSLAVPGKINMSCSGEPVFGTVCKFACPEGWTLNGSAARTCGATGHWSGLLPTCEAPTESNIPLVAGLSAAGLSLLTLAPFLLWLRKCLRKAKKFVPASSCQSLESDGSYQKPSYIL
Chain of Tumor necrosis factor (Homo sapiens) (P01375 whole entry, looked up): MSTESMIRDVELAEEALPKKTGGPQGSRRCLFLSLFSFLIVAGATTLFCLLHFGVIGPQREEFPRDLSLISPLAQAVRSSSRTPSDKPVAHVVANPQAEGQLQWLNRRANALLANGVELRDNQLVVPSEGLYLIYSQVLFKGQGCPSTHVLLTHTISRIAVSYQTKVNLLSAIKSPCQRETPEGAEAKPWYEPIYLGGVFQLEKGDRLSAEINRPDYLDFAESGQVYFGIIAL

O=C(OCCOCCOC(=O)c1ccccc1)c1ccccc1
active: [5] 3.97 µM
not listed: CD38, CD38 (gene 952) | [14] | [15] | [16] | [17]
inactive: all other assays above

O=c1c(-c2ccc(O)cc2)coc2cc(O)ccc12
active: [1] 20 µM | [4] 26.5 µM | [6] 20 µM | [11] 20 µM
not listed: [2] | [13] | [14] | [15] | [16] | [17]
inactive: all other assays above

Oc1cccc(O)c1
not listed: [13] | CD38, CD38 (gene 952) | [14] | [15] | [16] | [17]
inactive: all other assays above

c1ccc2c(c1)Cc1ccccc1-2
not listed: [13] | CD38, CD38 (gene 952) | [14] | [15] | [16] | [17]
inactive: all other assays above

NC(=O)N1C(=O)C(C(=O)c2cc(Cl)cs2)c2cc(F)c(Cl)cc21 (configuration not stated)
inactive: [3] | [5] | [6] | [9] | [10]
active: [1] 5.47 µM | [2] 0.345 µM | [4] 11.1 µM | CD40, CD40 (gene 958) 16.4 µM | CD69, CD69 (gene 969) 20 µM | [7] 5.4 µM | [8] 8.61 µM | [11] 12.4 µM | [12] 20 µM

Oc1cc2ccccc2c2ccccc12
active: [1] 11.1 µM | [2] 3.34 µM | [3] 7.85 µM | [4] 9.95 µM | [5] 11.6 µM | [6] 9.03 µM | CD40, CD40 (gene 958) 9.94 µM | CD69, CD69 (gene 969) 8.99 µM | [7] 7.84 µM | [8] 8.61 µM | [9] 10.8 µM | [14] 3.93 µM | [10] 9.87 µM | [11] 3.62 µM | [12] 9.94 µM | [13] 5.31 µM | [16] 1.31 µM
inactive: [15]

Nc1cccc2c(N)cccc12
active: [2] 12.9 µM | [11] 17.5 µM | [16] 7.14 µM
not listed: CD38, CD38 (gene 952) | [14] | [15] | [17]
inactive: all other assays above

CCCCCCCCC(=O)O
not listed: CD69, CD69 (gene 969) | [13] | CD38, CD38 (gene 952) | [14] | [15] | [16] | [17]
inactive: all other assays above

O=C(O)Cc1cc(I)c(Oc2cc(I)c(O)c(I)c2)c(I)c1
active: [1] 23.9 µM | [2] 15.1 µM | [5] 17.4 µM | [6] 13.4 µM | CD40, CD40 (gene 958) 18.5 µM | CD69, CD69 (gene 969) 15.3 µM | [7] 18.9 µM | [8] 16.2 µM | [9] 23.6 µM | [10] 13.4 µM | [11] 19.6 µM
inactive: [3] | [4] | [12]

CCCOC(=O)c1ccc(O)cc1
active: [2] 9.7 µM
not listed: [13] | CD38, CD38 (gene 952) | [14] | [17]
inactive: all other assays above

NC(=O)N(O)[C@@H]1C=C[C@H](Oc2cccc(Oc3ccc(F)cc3)c2)C1
active: [2] 8.49 µM | [11] 20 µM
not listed: [13] | CD38, CD38 (gene 952) | [14] | [15] | [16] | [17]
inactive: all other assays above

OC1CCCCC1
not listed: [13] | CD38, CD38 (gene 952) | [14] | [15] | [16] | [17]
inactive: all other assays above

COCC(C)OCC(C)O (configuration not stated)
not listed: [13] | CD38, CD38 (gene 952) | [15] | [16]
inactive: all other assays above
